These results are taken from PubChem BioAssay (NCI).

The panel holds about 83,000 compounds, 20% with a hit somewhere; the sample as a whole holds those more often.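 Assay: single dose, 48 h. Readout: percent growth (0 = no net growth; negative = cell death). Active: <10.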 Values without a mark were called inactive. Active and inactive are the calls of the source.

The test deals with 786-0 renal. Nature of the test: NCI-60 one-dose screen, 48 h (100 = growth as untreated, 0 = no growth, -100 = all killed). To be noted: 10 µM unless noted.
In the case of `Cc1ccc(C(=O)Nc2cc(-n3cnc(F)c3)cc(C(F)(F)F)c2)cc1C#Cc1cnc2cccnn12`, the growth was 53.3%. Next, `O=C(N/N=C/c1ccc(-c2cccc([N+](=O)[O-])c2)s1)c1[nH]c2ccc(Br)cc2c1-c1ccccc1`: 92.6%; `Nc1cc2ccccc2c(=O)n1NC(=O)c1ccccc1`: 105%; `C[C@@H]1[C@H]2C[C@@H](C[C@H]1NCc1nc3ccccc3n1C1CCCCCC1)C2(C)C`: 63.4%.

On to `COc1cc2cc(C(=O)N3C[C@@H](CCl)c4c3cc(OC(=O)N(CCC(=O)N3CCN(C)CC3)[C@H]3CCSSC3)c3ccccc43)[nH]c2c(OC)c1OC`, for which the growth is -79.8% (active). Next, `Cc1cn(-c2cc(NC(=O)c3ccc(C)c(-n4cc(-c5cnc6cccnn56)nn4)c3)cc(C(F)(F)F)c2)cn1`: 95.4%. Under `Cn1cc(-c2cc(N)n3nc(-c4c[nH]c5ccc(F)cc45)cc3n2)c2cccnc21` stands -95.2% (active); under `FC(F)(F)c1cc2c(Cl)ncnc2n1CCN1CCOCC1`, 99.3%; under `CCOC(=O)/C(F)=C/C1CC1C1CCN(C(=O)OC(C)(C)C)CC1` (stereo not drawn), 105%. Take `O=C(Nc1ccc(-c2ccc3c(c2)NC(=O)/C3=C\c2ccc[nH]2)cc1)Nc1cccc(Cl)c1`: the growth was -41.6% (active). Next, `O=Cc1cncc(-c2ccc3ncnc(N4CCc5cc(F)c(Cl)cc54)c3c2)c1`: 18%; `Fc1ccc(F)c(CNc2nc(SCCN3CCOCC3)nc3c2cnn3CC(Cl)c2ccc(Br)cc2)c1` (stereo not drawn): 17.7%; `Cc1nc(N)ncc1-c1ccc2ncnc(N3CCc4cc(F)c(Cl)cc43)c2c1`: 39.1%. Under `O=C(Cn1c(/C=C/c2ccc([N+](=O)[O-])cc2)nc2ccccc2c1=O)Nc1ccccc1` stands 47.2%; under `Nc1nc2cc(-c3ccc4ncnc(NCc5ccccc5)c4c3)ccc2o1`, 9.02% (active).

Turning to `COc1ccc(-c2nc3ccc(-c4nnc(SCc5ccccc5)o4)cc3[nH]2)cc1`, the growth is -62.5% (active).

As for `O=C(OCCOCCO)N(c1cccc(Br)c1)c1nc(SCCN2CCOCC2)nc2c1cnn2CC(Cl)c1ccc(Br)cc1` (stereo not drawn), the growth was -4.79% (active). Under `Oc1ccc(Cl)c(Nc2nc(SCCN3CCOCC3)nc3c2cnn3CC(Cl)c2ccc(Br)cc2)c1` (stereo not drawn) stands 43.3%. Regarding `O=C1/C(=C/C=C/c2ccco2)SC(=S)N1CC(=S)C1C=CS(=O)(=O)C1` (stereo not drawn), the growth is 91.2%. Next, `COC(=O)c1cc(C(=O)CBr)n2c1ccc1c3ccccc3ccc12`: 52.1%. Under `Cc1ccc(-c2cc(C(=O)N=Nc3c(O)[nH]c4ccc(F)cc34)c3ccccc3n2)cc1` stands 44%; under `Nc1cc(-c2c[nH]c3ccc(F)cc23)nc2cc(-c3c[nH]c4ccccc34)nn12`, -81% (active). Next, `COc1cc(NC(=O)CSc2nnc(-c3ccc(-c4nc5ccc(Cl)cc5[nH]4)cc3)o2)cc(OC)c1OC`: 56.7%; `COc1ccc(C(=O)NNC(=O)CSc2nc3sc4c(c3c(=O)n2-c2ccc(Cl)cc2)CCCC4)cc1`: 102%; `CN(CCSSCCN1CCOCC1)C(=O)Oc1cc2c(c3ccccc13)[C@H](CCl)CN2C(=O)c1cc2cc(OCCCN3CCC3)ccc2[nH]1`: -35% (active). Regarding `O=C(Cc1c(-c2ccccc2[N+](=O)[O-])n(-c2ncnc3c2c(-c2ccccc2)c(-c2ccccc2)n3Cc2ccccc2)[nH]c1=O)c1ccc(Cl)c(Cl)c1`, the growth is 36.2%.

On to `O=C(c1ccc(Cl)cc1)C1[C@H](c2ccccc2Cl)[C@@H](c2ccccc2)NC12C(=O)Nc1ccc(Br)cc12` (stereo partly drawn), for which the growth was -67% (active).

As to `Cc1cccc(-c2ccccc2Oc2ccc3nnc(Cl)n3n2)c1`, the growth was 98.8%. In the case of `CCC1(OC(=O)c2ccccc2SSCCOC(=O)CCCCC2SCC3NC(=O)NC32)C(=O)OCc2c1cc1n(c2=O)Cc2cc3ccccc3nc2-1` (stereo not drawn), the growth was 50.9%. Next, `COc1ccc(/C=C/c2nc3ccccc3n3c(-c4cccc([N+](=O)[O-])c4)nnc23)cc1`: -74.9% (active); `Cc1ccc(C(=O)Nc2cc(-c3ccncc3)cc(C(F)(F)F)c2)cc1C#Cc1cnc2cccnn12`: 46.3%. Under `COc1ccc(N=Nc2c(N)nn3c(N)c(C#N)c(-c4ccccc4)nc23)cc1` stands 13.8%; under `N#Cc1ccc(C(=O)NNC(=O)CSc2nc3sc4c(c3c(=O)n2-c2ccc(Cl)cc2)CCCC4)cc1`, 75.5%. On to `CCCCCCCCc1ccc(C(=O)Nc2cccc(O)c2)cc1`, for which the growth was 73.5%. Under `COc1ccc(/C=C/C(=O)c2ccc(OC)c(S(N)(=O)=O)c2)c(C(F)(F)F)c1` stands -82% (active); under `C#CCN(C)CCCOc1ccc(N(CC)C(=O)c2cc(C(C)C)c(O)cc2O)cc1Cl`, 21.6%. Under `CC1=C(C(=O)OCc2ccccc2)C(c2ccc(N(C)C)cc2)n2c(nc3ccccc32)N1` (stereo not drawn) stands 90.6%.

With `Cc1ccc(C2CC(c3ccc(NC(=O)Nc4ccccc4)cc3)=NN2c2ccc(S(N)(=O)=O)cc2)cc1` (stereo not drawn), the growth was -87.9% (active).
